Test systems include DU-145 prostate; K-562 leukemia; MALME-3M melanoma; MDA-MB-231 breast; RXF 393 renal; SF-268 CNS; SF-295 CNS; SF-539 CNS; UACC-257 melanoma; M14 melanoma; HCT-15 colon; HT29 colon; SNB-75 CNS; SNB-19 CNS; U251 CNS; PC-3 prostate; SK-MEL-5 melanoma; UACC-62 melanoma; LOX IMVI melanoma; SK-MEL-28 melanoma.
Common to all, as to test: NCI-60 one-dose screen, 48 h (100 = growth as untreated, 0 = no growth, -100 = all killed)
What all share (conditions): 10 µM unless noted

The panel holds about 83,000 compounds, 20% with a hit somewhere; the sample as a whole holds those more often.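 Values shown are percent growth following 48 h exposure of cells in 96-well plates to a single concentration of compound; below 10 was considered active.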 A number with no mark means an inactive call. The source made the active and inactive calls.

For the compound `c1cncc(-c2nc3ccccc3[nH]2)c1`, the growth was 112% in the assay on DU-145 prostate; 102% in the assay on K-562 leukemia; 109% with MALME-3M melanoma; 83.4% in the assay with MDA-MB-231 breast; 94.6% with RXF 393 renal; 105% in the assay on SF-268 CNS. Besides, the growth is 118% in the assay with SF-295 CNS; 97.8% in the assay with SF-539 CNS; 27.7% in the assay with UACC-257 melanoma; 99.7% in the assay on M14 melanoma; 111% in the assay with HCT-15 colon; 102% with HT29 colon. Further, the growth was 96.9% in the assay with SNB-75 CNS; 111% with SNB-19 CNS; 104% with U251 CNS; 89.7% with PC-3 prostate; 90.8% with SK-MEL-5 melanoma; 85.5% in the assay on UACC-62 melanoma. For the same compound, the growth is 94.4% in the assay with LOX IMVI melanoma and 87% in the assay with SK-MEL-28 melanoma.
With `CC(C)(CCN=C(N)Nc1ccccn1)c1ccc(C(F)(F)F)cc1`, the growth was 52.7% with DU-145 prostate; -31.2% (active) in the assay with K-562 leukemia; -49.4% (active) with MALME-3M melanoma; -14.4% (active) in the assay with MDA-MB-231 breast; 26.2% with RXF 393 renal; 51.2% with SF-268 CNS. The growth was 6.92% (active) in the assay with SF-295 CNS; 53.9% in the assay on SF-539 CNS; -7.98% (active) in the assay on UACC-257 melanoma; -64.3% (active) with M14 melanoma; 9.42% (active) with HCT-15 colon; -14.8% (active) in the assay with HT29 colon. In addition, the growth with SNB-75 CNS was 48.3%; with SNB-19 CNS it was 37.2%; in the assay with U251 CNS, -17% (active); in the assay with PC-3 prostate, 19.7%; in the assay on SK-MEL-5 melanoma, -91.4% (active); in the assay on UACC-62 melanoma, -2.3% (active). Moreover, the growth was 5.15% (active) with LOX IMVI melanoma and -30.9% (active) in the assay on SK-MEL-28 melanoma.
Consider `CN[C@@H](CCCNC(N)=NC/C=C(/C)CCC=C(C)C)C(=O)N(C)[C@@H](CCCNC(N)=NCC=C(C)C)C(=O)N[C@H](C)[C@H](OS(=O)(=O)O)c1ccc(OS(=O)(=O)O)c(COS(=O)(=O)O)c1`, for which the growth in the assay on DU-145 prostate is 108%; with K-562 leukemia it was 110%; in the assay with MALME-3M melanoma, 117%; with MDA-MB-231 breast, 95.5%; in the assay with RXF 393 renal, 102%; in the assay with SF-268 CNS it was 101%. Moreover, the growth is 112% with SF-295 CNS; 104% with SF-539 CNS; 92.5% in the assay with UACC-257 melanoma; 105% with M14 melanoma; 113% in the assay on HCT-15 colon; 86.2% with HT29 colon. For the same compound, the growth in the assay on SNB-75 CNS is 98.6%; in the assay on SNB-19 CNS it was 101%; in the assay with U251 CNS it was 98.4%; in the assay on PC-3 prostate, 89.5%; in the assay on SK-MEL-5 melanoma, 99.6%; with UACC-62 melanoma, 93.8%. The growth in the assay on LOX IMVI melanoma was 99.7%; in the assay on SK-MEL-28 melanoma it was 107%.
As to `COc1ccc(-c2cc(-c3nnc(SC/C(=N\O)c4ccccc4)n3-c3ccccc3)c3ccccc3n2)cc1`, the growth with DU-145 prostate is 111%; in the assay on K-562 leukemia it was 113%; in the assay with MALME-3M melanoma, 100%; in the assay on MDA-MB-231 breast it was 103%; in the assay on RXF 393 renal it was 117%; with SF-268 CNS, 102%. The growth in the assay on SF-295 CNS is 104%; in the assay on SF-539 CNS, 102%; in the assay with UACC-257 melanoma it was 104%; in the assay on M14 melanoma, 116%; with HCT-15 colon it was 107%; with HT29 colon it was 99.5%. In addition, the growth with SNB-75 CNS was 100%; in the assay on SNB-19 CNS it was 105%; in the assay with U251 CNS it was 101%; in the assay with PC-3 prostate, 93.6%; in the assay with SK-MEL-5 melanoma, 108%; in the assay on UACC-62 melanoma it was 97.6%. Besides, the figures for the growth in the assay on LOX IMVI melanoma and with SK-MEL-28 melanoma were 95.7% and 113%, respectively.
Take `COc1cc(/C=C/C(=O)c2c(C)[n+]([O-])c3ccccc3[n+]2[O-])ccc1O`: the growth in the assay with DU-145 prostate was 101%; in the assay with K-562 leukemia it was 85.2%; in the assay on MALME-3M melanoma, 103%; in the assay with MDA-MB-231 breast it was 81.5%; with RXF 393 renal, 111%; with SF-268 CNS, 95.5%. Moreover, the growth with SF-295 CNS is 89.3%; with SF-539 CNS, 100%; in the assay with UACC-257 melanoma, 98.9%; with M14 melanoma, 103%; in the assay on HCT-15 colon, 93.5%; with HT29 colon, 161%. Further, the growth with SNB-75 CNS is 162%; in the assay on SNB-19 CNS, 111%; with U251 CNS it was 90.8%; with PC-3 prostate it was 90.6%; in the assay on SK-MEL-5 melanoma, 81.6%; with UACC-62 melanoma, 110%. In addition, the growth is 92.6% with LOX IMVI melanoma and 117% in the assay with SK-MEL-28 melanoma.
Regarding `CC/C(=C(\CC)c1ccc(OCCN(CC)CC)cc1)c1ccc(OCCN(CC)CC)cc1`, the growth in the assay on DU-145 prostate was 73.9%; in the assay with K-562 leukemia, 12.7%; in the assay with MALME-3M melanoma, -42.8% (active); with MDA-MB-231 breast, 5.07% (active); in the assay with RXF 393 renal, -4.27% (active); in the assay with SF-268 CNS, 55.2%. The growth was -13.9% (active) in the assay on SF-295 CNS; -35% (active) in the assay with SF-539 CNS; -51.8% (active) in the assay on UACC-257 melanoma; -0.0375% (active) in the assay on M14 melanoma; 6.7% (active) in the assay on HCT-15 colon; -0.437% (active) with HT29 colon. The growth with SNB-75 CNS is 39.1%; in the assay on SNB-19 CNS, 62.5%; in the assay with U251 CNS it was 24.6%; in the assay with PC-3 prostate it was 29%; in the assay with SK-MEL-5 melanoma it was -96.4% (active); in the assay on UACC-62 melanoma, 10.9%. Moreover, the figures for the growth in the assay on LOX IMVI melanoma and with SK-MEL-28 melanoma were -5.77% (active) and -40.5% (active), respectively.
Take `O=c1[nH]ccc2nc(N3CCC(O)CC3)nc(Nc3cccc(C(F)(F)F)c3)c12`: the growth is 72% in the assay on DU-145 prostate; 44.7% in the assay on K-562 leukemia; 64.5% with MALME-3M melanoma; 88.3% with MDA-MB-231 breast; 54.4% in the assay on RXF 393 renal; 67.1% with SF-268 CNS. In addition, the growth in the assay on SF-295 CNS was 96.8%; in the assay on SF-539 CNS, 80.4%; in the assay on UACC-257 melanoma, 16.3%; in the assay with M14 melanoma it was 39.1%; with HCT-15 colon it was 49.9%; in the assay on HT29 colon it was 71.6%. The growth was 87.1% with SNB-75 CNS; 98.9% with SNB-19 CNS; 55.2% in the assay with U251 CNS; 30.6% with PC-3 prostate; -55.9% (active) with SK-MEL-5 melanoma; 32% in the assay on UACC-62 melanoma. Moreover, the results for the growth in the assay on LOX IMVI melanoma and in the assay on SK-MEL-28 melanoma were 56.2% and 76.1%, respectively.
For the compound `CC1OC(n2c3ccccc3c3c4c(c5c6ccccc6[nH]c5c32)C(=O)N(CCN[C@@H]2CCC[C@H]2N)C4=O)CC(O)C1O` (stereo not given in full), the growth with DU-145 prostate is 31.8%; with K-562 leukemia it was 1.43% (active); in the assay on MALME-3M melanoma, 24.9%; in the assay on MDA-MB-231 breast it was 16.4%; with RXF 393 renal, 33.7%; with SF-268 CNS it was 30.6%. In addition, the growth is 8.14% (active) in the assay with SF-295 CNS; 17.8% in the assay with SF-539 CNS; 29.8% in the assay with UACC-257 melanoma; 18.7% in the assay on M14 melanoma; 70.2% with HCT-15 colon; 0.0923% (active) with HT29 colon. Besides, the growth was 12.5% with SNB-75 CNS; 14.8% in the assay on SNB-19 CNS; 7.39% (active) in the assay with U251 CNS; 9.72% (active) in the assay on PC-3 prostate; -48.6% (active) in the assay with SK-MEL-5 melanoma; 17.9% in the assay on UACC-62 melanoma. In addition, the values for the growth in the assay on LOX IMVI melanoma and in the assay on SK-MEL-28 melanoma were 0.411% (active) and 45.3%, respectively.

Values taken from PubChem BioAssay (NCI).
